This is an account of results in PubChem BioAssay (NCI).

About 83,000 compounds went through this panel and 20% of them were active in at least one assay; those are over-represented in the sample as a whole.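 Cell lines were cultured in 96-well plates, exposed to a single compound concentration, and assessed for percent growth 48 hours later.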 A number with no mark means an inactive call. Calls of active or inactive are those of the source. Rule for the calls: active = growth percent below 10; inactive = the rest.

Some test systems named below: NCI-H23 lung; NCI-H226 lung; NCI-H322M lung; HOP-62 NSCLC; NCI-H460 lung; HOP-92 NSCLC; NCI-H522 lung; A549/ATCC NSCLC; 786-0 renal; COLO 205 colon; DU-145 prostate; K-562 leukemia; MALME-3M melanoma; MDA-MB-231 breast; RXF 393 renal; SF-268 CNS; SF-295 CNS; SF-539 CNS; UACC-257 melanoma; M14 melanoma.
Experiment in all cases: NCI-60 one-dose screen, 48 h (100 = growth as untreated, 0 = no growth, -100 = all killed)
Details in all cases: 10 µM unless noted

On to `N#Cc1ccc(/C=C/c2cn(-c3ccccc3)nc2-c2cccc([N+](=O)[O-])c2)cc1`, for which the growth is 56.4% in the experiment on NCI-H23 lung; 6.28% (active) in the experiment on NCI-H226 lung; 62.9% with NCI-H322M lung; 37.8% in the experiment on HOP-62 NSCLC; 40.1% in the experiment on NCI-H460 lung; 74.6% with HOP-92 NSCLC. The growth is 20.1% in the experiment with NCI-H522 lung; 49.5% in the experiment on A549/ATCC NSCLC; 58.7% with 786-0 renal; 83.6% in the experiment with COLO 205 colon; 59.5% in the experiment on DU-145 prostate; 61.2% with K-562 leukemia. In addition, the growth is 50.3% with MALME-3M melanoma; 36.1% with MDA-MB-231 breast; 67.1% in the experiment with RXF 393 renal; 56.5% with SF-268 CNS; 62.5% in the experiment on SF-295 CNS; 65.7% in the experiment with SF-539 CNS. For the same compound, the growth was 70.2% with UACC-257 melanoma and 68.8% with M14 melanoma.
Regarding `C#Cc1cccc(NC(=O)C2CCCCN2C(=O)CCl)c1` (stereo not given), the growth was -76.1% [8.25 µM] (active) in the experiment on NCI-H23 lung; -53.4% [8.25 µM] (active) in the experiment on NCI-H226 lung; 65.1% [8.25 µM] in the experiment with NCI-H322M lung; 26.6% [8.25 µM] with HOP-62 NSCLC; 10.9% [8.25 µM] in the experiment on NCI-H460 lung; -54.2% [8.25 µM] (active) in the experiment on HOP-92 NSCLC. Also, the growth is -57% [8.25 µM] (active) in the experiment on NCI-H522 lung; 36.5% [8.25 µM] with A549/ATCC NSCLC; -72.9% [8.25 µM] (active) in the experiment on 786-0 renal; -52.5% [8.25 µM] (active) in the experiment with COLO 205 colon; -33.8% [8.25 µM] (active) in the experiment on DU-145 prostate; 2.41% [8.25 µM] (active) with K-562 leukemia. In addition, the growth was -86.7% [8.25 µM] (active) in the experiment on MALME-3M melanoma; -62% [8.25 µM] (active) in the experiment with MDA-MB-231 breast; -87.8% [8.25 µM] (active) with RXF 393 renal; -53.2% [8.25 µM] (active) with SF-268 CNS; 52.4% [8.25 µM] with SF-295 CNS; -91.1% [8.25 µM] (active) in the experiment with SF-539 CNS. In addition, the growth is -0.384% [8.25 µM] (active) in the experiment with UACC-257 melanoma and -41.9% [8.25 µM] (active) in the experiment with M14 melanoma.
Regarding `C=C(C)[C@@H]1CC[C@]2(C(=O)N3CCN(C)CC3)CC[C@]3(C)[C@H](CC[C@@H]4[C@@](C)(CCC(=O)O)[C@H](C(=C)C)CC[C@]43C)[C@@H]12`, the growth in the experiment with NCI-H23 lung was 95.4%; with NCI-H226 lung, 93.3%; in the experiment on NCI-H322M lung, 98.5%; in the experiment with HOP-62 NSCLC, 95.5%; in the experiment on NCI-H460 lung, 78%; with HOP-92 NSCLC it was 78.6%. Besides, the growth with NCI-H522 lung was 73.5%; in the experiment on A549/ATCC NSCLC, 65.7%; with 786-0 renal, 90.2%; with COLO 205 colon, 94.3%; in the experiment on DU-145 prostate, 99.9%; in the experiment on K-562 leukemia, 58%. Besides, the growth in the experiment with MALME-3M melanoma is 87%; in the experiment on MDA-MB-231 breast, 91.2%; with RXF 393 renal, 93.3%; in the experiment on SF-268 CNS, 80.6%; with SF-295 CNS, 78.8%; with SF-539 CNS, 92.6%. The growth in the experiment on UACC-257 melanoma is 83.5%; in the experiment with M14 melanoma, 87.1%.
As to `CN(C)/C(N)=N/N=C(\c1ccccc1)c1ccccn1`, the growth with NCI-H23 lung is 95.7%; in the experiment with NCI-H226 lung, 97.3%; with NCI-H322M lung, 83.1%; in the experiment with HOP-62 NSCLC it was 110%; in the experiment with NCI-H460 lung it was 101%; in the experiment on HOP-92 NSCLC, 87.2%. Besides, the growth was 95.5% with NCI-H522 lung; 107% in the experiment on A549/ATCC NSCLC; 99.9% in the experiment on 786-0 renal; 106% in the experiment with COLO 205 colon; 97.7% in the experiment with DU-145 prostate; 96.7% in the experiment on K-562 leukemia. Also, the growth in the experiment on MALME-3M melanoma was 93.3%; in the experiment on MDA-MB-231 breast, 88.1%; in the experiment with RXF 393 renal, 98.5%; with SF-268 CNS it was 92.6%; in the experiment on SF-295 CNS, 106%; in the experiment on SF-539 CNS, 103%. The growth in the experiment on UACC-257 melanoma was 112%; with M14 melanoma, 93%.
`Cn1cc(-c2nonc2-c2c[nH]c3ccccc23)c2cc(Br)ccc21`: the growth is 52.9% in the experiment with NCI-H23 lung; 75.5% in the experiment on NCI-H226 lung; 53.2% with NCI-H322M lung; 25.2% with HOP-62 NSCLC; 14.9% in the experiment on NCI-H460 lung; 63.4% in the experiment with HOP-92 NSCLC. The growth with NCI-H522 lung is 7.04% (active); in the experiment with A549/ATCC NSCLC, 27.9%; in the experiment on 786-0 renal, 50.6%; in the experiment on COLO 205 colon, 15%; in the experiment with DU-145 prostate, 58.1%; in the experiment with K-562 leukemia it was 11.1%. Further, the growth was 40.8% in the experiment on MALME-3M melanoma; 37% in the experiment with MDA-MB-231 breast; 70.9% in the experiment with RXF 393 renal; 43.3% in the experiment on SF-268 CNS; 24.5% in the experiment with SF-295 CNS; 40.1% in the experiment on SF-539 CNS. In addition, the growth with UACC-257 melanoma is 71.5%; with M14 melanoma, 18.5%.
Regarding `O=S(=O)(NCCNc1nccc(-c2c(-c3ccc(F)c(O)c3)nc3sccn23)n1)c1ccc(Cl)cc1`, the growth with NCI-H23 lung is 42.1%; in the experiment with NCI-H226 lung, 24.2%; in the experiment on NCI-H322M lung it was 55.8%; in the experiment on HOP-62 NSCLC, 60.2%; in the experiment with NCI-H460 lung it was 27%; in the experiment on HOP-92 NSCLC, 45%. In addition, the growth in the experiment with NCI-H522 lung is 22.2%; with A549/ATCC NSCLC, 25.7%; in the experiment on 786-0 renal it was 38.3%; in the experiment with COLO 205 colon, 17.6%; in the experiment on DU-145 prostate it was 44%; in the experiment with K-562 leukemia, 15.7%. In addition, the growth is 20.6% with MALME-3M melanoma; 50.1% in the experiment with MDA-MB-231 breast; 25% in the experiment on RXF 393 renal; 32.3% in the experiment with SF-268 CNS; 29.5% in the experiment on SF-295 CNS; 43% with SF-539 CNS. For the same compound, the figures for the growth in the experiment on UACC-257 melanoma and in the experiment on M14 melanoma were 32.9% and 27.5%, respectively.
Consider `COC12C=C/C(=C(/C(=O)OCc3cncnc3)C(=O)CCCCCCCCC3(OC)C=C/C(=C(/C(=O)OCc4cncnc4)C(=O)CCCCCCCC1)O3)O2`, for which the growth was -49.9% (active) in the experiment on NCI-H23 lung; -78% (active) in the experiment on NCI-H226 lung; -66% (active) in the experiment on NCI-H322M lung; 9.7% (active) with HOP-62 NSCLC; -20.5% (active) in the experiment on NCI-H460 lung; -59.7% (active) with HOP-92 NSCLC. Moreover, the growth in the experiment on NCI-H522 lung was -33.8% (active); in the experiment on A549/ATCC NSCLC, -7.89% (active); in the experiment on 786-0 renal, -70.7% (active); in the experiment on COLO 205 colon, -30.5% (active); with DU-145 prostate it was -42.7% (active); with K-562 leukemia it was -16.8% (active). The growth was -70.8% (active) with MALME-3M melanoma; 5.88% (active) with MDA-MB-231 breast; -74.2% (active) with RXF 393 renal; -10.6% (active) in the experiment with SF-268 CNS; -13.8% (active) in the experiment with SF-295 CNS; -27% (active) in the experiment with SF-539 CNS. Also, the growth in the experiment with UACC-257 melanoma was -12.7% (active); with M14 melanoma, -12.3% (active).
